From PubChem BioAssay
SMARCA2 act – SMARCA2 (BRM) function activators, primary screen, cell-based, luminescence, high throughput | MG213 cells, MMTV-luciferase reporter, dexamethasone, overnight | hit rate 1% among 370,000 | activation, % at 9.1 µM; in the data active = activation above about 7.8%;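 also: 0% = vehicle wells and 100% = reference activator wells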
Cardio protect – cardioprotection against H2O2-induced cell death, primary screen, uHTS, H9c2 cells, ATPLite luminescence; H9c2 cardiomyocytes, H2O2 injury protection, 2 h; protection from H2O2 cell death, % at 20 µM; hit rate 0.63% among 360,000; AID 588492, 2011;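 active = compounds giving at least 50% protection of heart cells from peroxide-induced death in the single-dose screen, raw or plate-pattern-corrected value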;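 also: 0% = DMSO wells with peroxide and 100% = DMSO wells without peroxide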
FXN GAA850 act – FXN promoter activators, primary screen, cell-based, luciferase luminescence, HEK293 lucGAA850 | HEK293 lucGAA850 FXN promoter luciferase reporter, 24 h; percent of 10 µM SAHA response | activation, % at 6 µM | hit rate 0.56% among 360,000 | AID 540364, 2011;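 active = activation above the average of all compounds screened plus 3 SD, cutoff fixed separately per campaign, cut at about 7.5% in these data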;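 also: 0% = DMSO wells and 100% = 10 µM SAHA wells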
NR2F2 inh – NR2F2 transcriptional activity inhibitors, primary screen, cell-based, luciferase reporter, HEK293T, luminescence. inhibition, % at 8.6 µM. HEK293T NGFI-A luciferase reporter. COUP transcription factor 2 (Homo sapiens), P24468. hit rate 0.7% among 370,000. AID 686940, 2013;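 active = inhibition above a per-plate cutoff, mean inhibition of test wells between control levels plus 3 SD, cut at about 38% in these data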;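 also: cells cotransfected with COUP-TFII expression vector driving the NGFI-A reporter; 0% = median of COUP-TF2 test wells and 100% = reporter-only cells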
Target sequence (P24468 whole entry, looked up): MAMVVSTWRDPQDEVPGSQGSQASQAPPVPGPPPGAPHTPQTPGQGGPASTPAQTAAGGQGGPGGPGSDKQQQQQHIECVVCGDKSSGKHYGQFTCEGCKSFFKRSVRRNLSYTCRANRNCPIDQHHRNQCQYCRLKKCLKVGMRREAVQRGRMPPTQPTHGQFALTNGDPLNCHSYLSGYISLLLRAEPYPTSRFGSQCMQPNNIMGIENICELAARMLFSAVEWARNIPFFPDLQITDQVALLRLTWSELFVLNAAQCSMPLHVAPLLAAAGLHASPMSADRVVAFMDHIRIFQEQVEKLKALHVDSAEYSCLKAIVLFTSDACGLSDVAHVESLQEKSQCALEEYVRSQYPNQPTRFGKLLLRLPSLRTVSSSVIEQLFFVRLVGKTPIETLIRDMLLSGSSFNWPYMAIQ
GalR3 antag – GalR3 antagonists in HEK293 cells, primary screen, cell-based, fluorescence readout. inhibition, % at 3 µM. hit rate 0.44% among 360,000. AID 651719, 2012. HEK293 GalR3-CNG cAMP membrane potential fluorescence; galR3 body fused to GalR1 C-terminus. Galanin receptor type 3 (Homo sapiens), O60755;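 active = inhibition above the screen-wide average plus 3 SD, cut at about 13% in these data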;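 also: forskolin and galanin both at EC90 stimulate the cells; cAMP rise reported by CNG channel membrane potential dye signal; 0% = forskolin plus galanin with DMSO and 100% = forskolin alone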
Gli-Sufu block – Gli-Sufu pathway antagonists, primary screen, luciferase luminescence, Sufu-KO-LIGHT cells, uHTS; AID 588413, 2011; inhibition, % at 5 µM; hit rate 0.74% among 340,000; Sufu-KO-LIGHT fibroblasts, Gli luciferase reporter luminescence;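 active = inhibition above about 55%, limit read from the data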;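 also: 0% = DMSO-treated cells and 100% = wells with medium but no cells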
Gli-Sufu confirm – Gli-SUFU pathway antagonists, confirmation, single concentration, luciferase luminescence, Sufu-KO-LIGHT cells; shares compounds with Gli-Sufu block; Gli luciferase reporter; inhibition, % at 5 µM; hit rate 40% among 2,500; AID 602428, 2012;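 active = mean inhibition at 5 µM reaching about 45%, limit read from the data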;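 also: plate controls were DMSO-treated cells for no effect and wells lacking cells for full effect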
SufuKO cytotox – cytotoxicity in Sufu-KO-LIGHT cells, confirmation, cytotoxicity control for Gli-SUFU antagonist project, cell-based, ATP luminescence, single concentration. shares compounds with Gli-Sufu block. cytotoxicity, % at 5 µM. hit rate 32% among 2,500. AID 651994, 2013;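 active = mean cytotoxicity at 5 µM above about 25%, limit read from the data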;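 also: cells exposed to compound overnight for roughly 16 to 18 hours; plate controls were DMSO wells with cells for no effect and medium without cells for full effect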
Wnt3a cs – Wnt3a reporter signal inhibition, confirmation, counter-screen for Gli-SUFU antagonist project, Wnt-LIGHT cells, luminescence, single concentration; shares compounds with Gli-Sufu block; Wnt3a-driven luciferase reporter; inhibition, % at 6.25 µM; hit rate 20% among 2,500; AID 651995, 2013;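 active = mean inhibition above about 25%, limit read from the data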
GalR3 antag conf – GalR3 antagonist hit confirmation, cell-based, fluorescence, triplicate | HEK293 GalR3 CNG cAMP biosensor, membrane potential fluorescence; galR3 fused to GalR1 carboxy tail; challenged with forskolin and galanin at EC90 | shares compounds with GalR3 antag | inhibition, % at 3 µM | hit rate 59% among 1,600 | AID 652245, 2013;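 active = inhibition above the primary screen's cutoff, the mean inhibition of all screened compounds plus 3 SD, cut at about 13% in these data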;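 also: 0% = forskolin plus galanin and 100% = forskolin alone with DMSO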
HEK-CNG parental – nonspecific cAMP agonists in parental HEK-CNG cells, counter-screen for GalR3 antagonist project, cell-based, fluorescence, high throughput. HEK293-CNG parental cells, cAMP membrane potential fluorescence; normalised: DMSO wells 0%, forskolin wells 100%. hit rate 10% among 1,600. shares compounds with GalR3 antag. activation, % at 3 µM; in the data active = activation above about 1.3%
SMARCA2 act conf – SMARCA2 (BRM) function activators, confirmation, cell-based, luminescence, triplicate; shares compounds with SMARCA2 act; MG213 cells, MMTV-luciferase with dexamethasone, overnight; MG213 cells expressing E1A, Rb sequestered; DMSO wells 0%, reference activator 100%; activation, % at 9.1 µM; hit rate 30% among 3,500;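 active = activation above its plate's cutoff, the mean activation of tested wells plus 3 SD, cut at about 7.9% in these data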
GAL4-VP16 Luc – GAL4-VP16 luciferase reporter activation, counter-screen for SMARCA2 (BRM) activator project, cell-based, pG5luc, luminescence, high throughput | shares compounds with SMARCA2 act | HEK293 GAL4-VP16 pG5luc reporter; scaled: DMSO wells 0%, SAHA wells 100% | activation, % at 9.1 µM | hit rate 41% among 3,500 | AID 686939, 2013;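 active = activation above the solvent-only control well mean plus 3 SD, averaged across control plates, cut at about 5.2% in these data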
VP16 Luc counter – Gal4-VP16 luciferase reporter inhibitors, counter-screen for COUP-TFII antagonist project, cell-based, luminescence, HEK293. inhibition, % at 8.5 µM. shares compounds with NR2F2 inh. hit rate 25% among 2,500. AID 687007, 2013; in the data active = inhibition above about 13%
COUP-TFII conf – NR2F2 transcriptional activity inhibitors, confirmation, cell-based, luciferase reporter, HEK293, triplicate; shares compounds with NR2F2 inh; HEK293 NGFI-A luciferase reporter, luminescence; inhibition, % at 8.5 µM; hit rate 45% among 2,500; AID 687008, 2013;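 active = mean inhibition over three repeats above a set limit taken from the earlier primary screen, cut at about 38% in these data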;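 also: 100% = cells given the luciferase reporter alone without the COUP-TF2 vector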
Numbers without * were called inactive; nt = no result given. In the library only some 3.4% were active in any assay of this set; here they are far more common.

SMILES	SMARCA2 act	Cardio protect	FXN GAA850 act	NR2F2 inh	GalR3 antag	Gli-Sufu block	Gli-Sufu confirm	SufuKO cytotox	Wnt3a cs	others
COc1ccccc1N1CCN(/N=C/c2ccc(O)c(O)c2)CC1	4	nt	nt	-12	0	55	25	1	18
COc1ccccc1NS(=O)(=O)c1ccc2c(c1)CCN2C(=O)CCC(=O)O	-2	8	2	-5	-13	55	17	7	3
CCN(CC)CCNc1ccc(C)c2sc3ccc(O)cc3c(=O)c12	8.4*	-15	-3	-89	-4	67*	69*	12	-45	SMARCA2 act conf=18*;GAL4-VP16 Luc=5
COc1ccc(-n2c(-c3ccc(Cl)cc3)c[n+]3c2CCc2ccccc2-3)cc1	-5	-12	-3	51*	62*	85*	86*	28*	13	GalR3 antag conf=57*;HEK-CNG parental=1;VP16 Luc counter=18*;COUP-TFII conf=44*
O=C(N[C@H](C(=O)N1CCC[C@H]1C(=O)NCCc1ccccc1Cl)C1CCCCC1)c1ccccc1	2	nt	nt	-16	-6	nt	nt	nt	nt
CCOc1ccc(NC(=O)CSc2nnc(-c3ccncc3)n2CC2CCCO2)cc1 (centres undefined)	-4	9	0	16	0	-1	nt	nt	nt
Cc1ccc(S(=O)(=O)Nc2ccccc2C(=O)Nc2nc(-c3ccc(F)cc3)cs2)cc1	-10	-10	-13	66*	90*	77*	79*	35*	78*	GalR3 antag conf=114*;HEK-CNG parental=-1;VP16 Luc counter=0;COUP-TFII conf=37
Cc1oc(-c2ccccc2F)nc1CS(=O)(=O)CC(=O)N1CCCCCC1	1	1	1	9	nt	2	nt	nt	nt
COc1ccc(C2CCCN2CC(O)COc2ccccc2C(C)C)cc1 (centres undefined)	-4	-14	-3	1	-6	17	nt	nt	nt
